From PubChem BioAssay come the findings set out here.

Unmarked numbers belong to inactive results. For some of these results: Measured potencies and affinities stand elsewhere. Activity calls are given as the source filed them. Unless noted, no rule for the calls is given here.

A short description of assay [1]: antimalarial activity against Dd2 strain (AID 2302;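 active = growth inhibition above 50% at the single 2 µM test dose, taken to imply half-maximal potency below 2 µM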;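 also: 0% = DMSO untreated growth and 100% = chloroquine plus artemisinin killed control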). The settings on record: P. falciparum Dd2 in RBCs, LDH growth readout, 72 h; at 2 µM; stronger effect = higher value.
Assay [2] in a line: human hepatoma cell viability loss – ATP luminescence, cytotoxicity control for P. falciparum antimalarial project, primary screen (AID 2303;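 active = inhibition above 50%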;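 also: 0% = DMSO wells and 100% = digitonin-killed cells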). The following applies: HepG2 viability, 24-48 h, at 10 µM, stronger effect = higher value.
For assay [3], the target named is L-lactate dehydrogenase (Plasmodium falciparum (isolate CDC / Honduras)) (UniProt Q27743). The experiment in a line: PfLDH activity inhibition – cell lysate, 3D7 strain, counter-screen for P. falciparum growth inhibition project (AID 2304).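 Also: 0% = vehicle and 100% = reference inhibitor.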 The following applies: P. falciparum 3D7 crude extract, LDH APAD/NBT absorbance; at 2 µM; stronger effect = higher value. A general note: A counterscreen serves to expose hits that act by an unwanted route or on another target.
Sequence of L-lactate dehydrogenase (Plasmodium falciparum (isolate CDC / Honduras)) (Q27743 whole entry, looked up): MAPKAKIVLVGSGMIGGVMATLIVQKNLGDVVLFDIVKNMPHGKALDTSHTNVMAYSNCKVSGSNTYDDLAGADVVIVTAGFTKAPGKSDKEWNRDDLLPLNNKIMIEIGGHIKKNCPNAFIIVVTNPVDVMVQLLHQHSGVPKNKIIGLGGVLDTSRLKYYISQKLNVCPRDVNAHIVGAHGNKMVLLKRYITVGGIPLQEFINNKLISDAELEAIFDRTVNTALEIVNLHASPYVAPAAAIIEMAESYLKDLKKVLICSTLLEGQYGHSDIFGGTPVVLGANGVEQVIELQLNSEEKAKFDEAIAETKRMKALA

The nature of assay [4]: inhibition of 3D7 malaria parasite growth – strain 3D7 (AID 2306).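 Also: 0% = DMSO wells and 100% = chloroquine plus artemisinin control wells.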 The following applies: P. falciparum 3D7 erythrocytic growth, LDH absorbance, 72 h; at 2 µM; stronger effect = higher value.
For assay [5], the target named is Calcium-dependent protein kinase 1 (Plasmodium falciparum (isolate 3D7)) (UniProt P62344). The experiment in a line: PfCDPK1 kinase inhibitors, biochemical, TCAMS library (AID 1159585; cut-off not given, nearly all actives have IC50 up to about 0.98 µM;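 also: inhibitors leave more ATP so luminescence rises with inhibition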). The settings on record: recombinant PfCDPK1, Kinase-Glo ATP depletion luminescence. In general terms: Kinase-Glo reads ATP consumption through a luciferase reaction.
Sequence of Calcium-dependent protein kinase 1 (Plasmodium falciparum (isolate 3D7)) (P62344 whole entry, looked up): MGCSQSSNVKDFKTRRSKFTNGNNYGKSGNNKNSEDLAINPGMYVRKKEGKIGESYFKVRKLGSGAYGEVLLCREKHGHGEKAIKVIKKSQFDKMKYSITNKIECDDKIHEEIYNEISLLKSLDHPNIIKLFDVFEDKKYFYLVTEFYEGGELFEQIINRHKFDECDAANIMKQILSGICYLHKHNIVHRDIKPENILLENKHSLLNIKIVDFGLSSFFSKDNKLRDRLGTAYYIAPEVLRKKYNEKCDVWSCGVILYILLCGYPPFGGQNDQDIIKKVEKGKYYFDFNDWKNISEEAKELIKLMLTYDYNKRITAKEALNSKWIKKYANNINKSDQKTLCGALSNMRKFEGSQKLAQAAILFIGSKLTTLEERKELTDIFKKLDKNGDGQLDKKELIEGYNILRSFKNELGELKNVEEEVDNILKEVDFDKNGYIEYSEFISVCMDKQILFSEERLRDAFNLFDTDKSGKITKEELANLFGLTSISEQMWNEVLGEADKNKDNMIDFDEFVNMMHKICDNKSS
The target of assay [6] is Plasmodium falciparum protein kinase 6 (PK6, PF3D7_1337100) (UniProt Q8IDW1). Nature of the assay: PfPK6 kinase inhibitors, biochemical, TCAMS library (AID 1159586). The settings on record: recombinant PfPK6, Kinase-Glo ATP depletion luminescence.
Sequence of Plasmodium falciparum protein kinase 6 (PK6, PF3D7_1337100) (Q8IDW1 1-305): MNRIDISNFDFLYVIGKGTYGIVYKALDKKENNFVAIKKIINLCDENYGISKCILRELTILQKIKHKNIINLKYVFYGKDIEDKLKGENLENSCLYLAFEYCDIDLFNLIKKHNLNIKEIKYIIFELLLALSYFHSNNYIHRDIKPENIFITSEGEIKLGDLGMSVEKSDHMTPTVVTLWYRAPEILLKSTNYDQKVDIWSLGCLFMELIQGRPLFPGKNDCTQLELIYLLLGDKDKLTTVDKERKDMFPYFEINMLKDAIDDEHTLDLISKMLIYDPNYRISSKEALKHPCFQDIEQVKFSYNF
The target in assay [7] is Protein kinase 7 (PK7), Plasmodium falciparum 3D7 (PF3D7_0213400) (UniProt Q7YTF7). The experiment in a line: inhibition of Plasmodium PK7 catalytic activity – biochemical, TCAMS antimalarial set, Kinase-Glo luminescence (AID 1159587). The settings on record: recombinant PfPK7, Kinase-Glo ATP depletion luminescence.
Sequence of Protein kinase 7 (PK7), Plasmodium falciparum 3D7 (PF3D7_0213400) (Q7YTF7 1-343): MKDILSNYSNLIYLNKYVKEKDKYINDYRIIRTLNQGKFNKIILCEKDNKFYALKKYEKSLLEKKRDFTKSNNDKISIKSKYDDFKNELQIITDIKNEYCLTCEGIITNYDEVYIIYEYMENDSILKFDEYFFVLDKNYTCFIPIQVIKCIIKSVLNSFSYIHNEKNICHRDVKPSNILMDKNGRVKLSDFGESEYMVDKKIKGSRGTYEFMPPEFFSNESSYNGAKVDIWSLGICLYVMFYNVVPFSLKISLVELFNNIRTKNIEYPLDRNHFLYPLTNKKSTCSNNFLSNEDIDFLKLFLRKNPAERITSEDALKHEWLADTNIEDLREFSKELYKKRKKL
The target in assay [8] is Calcium-dependent protein kinase 4 (Plasmodium falciparum (isolate 3D7)) (UniProt Q8IBS5). Nature of the assay: PfCDPK4 kinase inhibitors, biochemical, TCAMS library (AID 1159588; cut-off not given, nearly all actives have IC50 up to about 0.91 µM). The settings on record: recombinant PfCDPK4, Kinase-Glo ATP depletion luminescence.
Sequence of Calcium-dependent protein kinase 4 (Plasmodium falciparum (isolate 3D7)) (Q8IBS5 whole entry, looked up): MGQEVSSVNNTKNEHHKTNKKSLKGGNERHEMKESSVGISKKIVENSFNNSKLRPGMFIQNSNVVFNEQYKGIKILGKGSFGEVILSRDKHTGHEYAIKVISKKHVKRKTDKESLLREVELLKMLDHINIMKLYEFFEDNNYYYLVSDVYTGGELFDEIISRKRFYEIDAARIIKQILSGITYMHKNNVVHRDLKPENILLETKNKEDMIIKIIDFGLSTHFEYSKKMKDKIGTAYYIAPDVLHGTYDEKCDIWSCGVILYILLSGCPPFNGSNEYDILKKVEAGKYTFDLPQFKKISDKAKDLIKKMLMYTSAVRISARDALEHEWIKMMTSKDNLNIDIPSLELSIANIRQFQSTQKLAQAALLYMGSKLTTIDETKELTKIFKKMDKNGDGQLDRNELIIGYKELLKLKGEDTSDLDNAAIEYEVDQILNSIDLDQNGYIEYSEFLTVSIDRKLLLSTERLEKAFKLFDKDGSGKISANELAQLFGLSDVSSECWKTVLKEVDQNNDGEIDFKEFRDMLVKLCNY

On to `NC(=NCc1ccccc1)Nc1nc(-c2ccc(OCCCn3ccnc3)cc2)cs1`, for which the growth inhibition in assay [1] is 55% (active); in assay [4], 100% (active). The inhibition in assay [2] is 10%; in assay [3], 2%. In addition, the outcome in assay [5], in assay [6], in assay [7] and in assay [8] was inactive.

With `COc1ccc(N2C(=O)C3C(C2=O)C2(C)c4ccccc4C3(C)c3ccccc32)c([N+](=O)[O-])c1` (stereo not given), the growth inhibition in assay [1] is 54% (active); in assay [4] it was 99% (active). Besides, the inhibition in assay [2] is 11%; in assay [3], 7%. In addition, the outcome in assay [5], in assay [6], in assay [7] and in assay [8] was inactive.

As to `c1ccc(-c2ccc(CNCc3ccc(-c4cccc(-c5nc6ccccc6[nH]5)c4)cc3)s2)nc1`, the growth inhibition was 80% (active) in assay [1] and 98% (active) in assay [4]. Also, the inhibition in assay [2] is 48%; in assay [3], -1%. The result in assay [5], in assay [6], in assay [7] and in assay [8] was inactive.

In the case of `OCC1CCN(Cc2ccc(-c3ccc(-c4nc5ccc(C(F)(F)F)cc5[nH]4)cc3)cc2)CC1`, the growth inhibition in assay [1] was 91% (active); in assay [4], 100% (active). The inhibition in assay [2] was 17%; in assay [3], -2%. The outcome in assay [5], in assay [6], in assay [7] and in assay [8] was inactive.

For `Cc1cc(F)ccc1[C@H]1C[C@H](N2CCOCC2)CCN1C(=O)N(C)[C@@H](C)c1cc(C(F)(F)F)cc(C(F)(F)F)c1`, the growth inhibition in assay [1] is 99% (active); in assay [4], 100% (active). The inhibition in assay [2] is 4%; in assay [3] it was 3%. In addition, the outcome in assay [5], in assay [6], in assay [7] and in assay [8] was inactive.

For the compound `Nc1nc(N)c2c(ccc3nn(Cc4cccnc4)cc32)n1`, the results for the growth inhibition in assay [1] and in assay [4] were 0% and 96% (active), respectively. Moreover, the inhibition in assay [2] is 41%; in assay [3], 0%. The outcome in assay [5], in assay [6], in assay [7] and in assay [8] was inactive.

As to `CCC(=O)Nc1nnc(Cc2ccc(OC)c(OC)c2)s1`, the growth inhibition in assay [1] was 1%; in assay [4], 93% (active). In addition, the inhibition in assay [2] was -4%; in assay [3], -2%. The result in assay [5], in assay [6], in assay [7] and in assay [8] was inactive.

For `O=C(Nc1ccc(C(F)(F)F)cc1)c1cccc(S(=O)(=O)NC2CCN(CC3CCCCC3)C2)c1` (stereo not given), the growth inhibition was 10% in assay [1] and 98% (active) in assay [4]. Further, the inhibition is 32% in assay [2] and -2% in assay [3]. In addition, the outcome in assay [5], in assay [6], in assay [7] and in assay [8] was inactive.

On to `COc1cc(Cc2cnc(N)nc2N)cc(OCCCCC2SC(=O)NC2=O)c1Br` (stereo not given), for which the growth inhibition in assay [1] was -2%; in assay [4], 94% (active). The results for the inhibition in assay [2] and in assay [3] were 15% and 4%, respectively. In addition, the outcome in assay [5], in assay [6], in assay [7] and in assay [8] was inactive.

`CN(C)CCCc1cc(NC(=O)Nc2cccc(Cl)c2Cl)ccc1I`: the growth inhibition in assay [1] is 45%; in assay [4], 102% (active). The inhibition in assay [2] was 12%; in assay [3], 1%. The outcome in assay [5], in assay [6], in assay [7] and in assay [8] was inactive.

On to `CCCc1ccc(NC(=O)c2ccc(CN3CCCN(Cc4cccc(O)c4)CC3)cc2)cc1`, for which the growth inhibition is 63% (active) in assay [1] and 101% (active) in assay [4]. The inhibition is 51% (active) in assay [2] and -1% in assay [3]. For the same compound, the outcome in assay [5], in assay [6], in assay [7] and in assay [8] was inactive.

On to `Cc1cccc(-c2nc3[nH]c(=O)cc(NC(=O)C(C)C)n3n2)c1`, for which the results for the growth inhibition in assay [1] and in assay [4] were 93% (active) and 96% (active), respectively. For the same compound, the inhibition in assay [2] was -12%; in assay [3] it was 0%. In addition, the result in assay [5], in assay [6], in assay [7] and in assay [8] was inactive.

For the compound `CCN(CC)CCn1c(=N)n(CC(O)c2ccc(Cl)c(Cl)c2)c2ccccc21` (stereo not given), the figures for the growth inhibition in assay [1] and in assay [4] were 88% (active) and 99% (active), respectively. Further, the figures for the inhibition in assay [2] and in assay [3] were 35% and 6%, respectively. The outcome in assay [5], in assay [6], in assay [7] and in assay [8] was inactive.

Regarding `c1cc(CNC2Cc3ccc(-c4cccs4)cc3C2)cc(-n2ccnc2)c1` (stereo not given), the growth inhibition in assay [1] was 63% (active); in assay [4], 100% (active). Further, the results for the inhibition in assay [2] and in assay [3] were 0% and -1%, respectively. Also, the outcome in assay [5], in assay [6], in assay [7] and in assay [8] was inactive.

In the case of `CN(CCON1C(N)=NC(N)=NC1(C)C)c1ccccc1`, the results for the growth inhibition in assay [1] and in assay [4] were 93% (active) and 97% (active), respectively. In addition, the inhibition was 64% (active) in assay [2] and 1% in assay [3]. Further, the result in assay [5], in assay [6], in assay [7] and in assay [8] was inactive.

Take `Fc1ccc2nc(-c3ccc(-c4ccc(CN5CCC(CCN6CCCCC6)CC5)cc4)s3)[nH]c2c1`: the growth inhibition in assay [1] and in assay [4] was 101% (active) each time. Besides, the results for the inhibition in assay [2] and in assay [3] were 96% (active) and 3%, respectively. Moreover, the result in assay [5], in assay [6], in assay [7] and in assay [8] was inactive.

As to `O=C(NCC(CCCN1CCC(c2c[nH]c3ccccc23)CC1)c1ccccc1)Nc1ccc(Cl)c(Cl)c1` (stereo not given), the results for the growth inhibition in assay [1] and in assay [4] were 64% (active) and 101% (active), respectively. In addition, the values for the inhibition in assay [2] and in assay [3] were 38% and 1%, respectively. In addition, the outcome in assay [5], in assay [6], in assay [7] and in assay [8] was inactive.

For `c1ccc(-c2cccc(-c3ccccn3)n2)nc1`, the figures for the growth inhibition in assay [1] and in assay [4] were 99% (active) and 98% (active), respectively. Further, the inhibition in assay [2] was 45%; in assay [3] it was -1%. For the same compound, the outcome in assay [5], in assay [6], in assay [7] and in assay [8] was inactive.

Take `CC(C)CC(=O)N1CCNC[C@@H]1C(=O)NCc1ccc(Cl)c(Cl)c1`: the growth inhibition is 16% in assay [1] and 99% (active) in assay [4]. Besides, the inhibition in assay [2] and in assay [3] was -3% each time. The result in assay [5], in assay [6], in assay [7] and in assay [8] was inactive.

In the case of `O=S(=O)(NCCN1CCCC1)c1ccc(-c2cccc(CNC3Cc4ccccc4C3)c2)cc1`, the results for the growth inhibition in assay [1] and in assay [4] were 57% (active) and 99% (active), respectively. Further, the inhibition in assay [2] was 55% (active); in assay [3] it was -6%. In addition, the result in assay [5], in assay [6], in assay [7] and in assay [8] was inactive.

As a reminder, the inhibition is the relative decrease from the control value, in per cent.
